The text below walks through data of PubChem BioAssay (EPA / NIEHS).

Results filed as inconclusive are left out. Calls of active or inactive are those of the source. How the source made its calls, unless noted: active means hit-call score of the fitted dose curve at least 0.9, where 1 is the maximum; inconclusive means response in the unintended direction; inactive means score below 0.9.

Experiment [1] can be described thus: CCTE_Padilla_ZF_144hpf_TERATOSCORE: (Legacy) CCTE's 144 Hour Post-fertilization zebrafish Assay Teratoscore, Padilla Lab (AID 2283679; active means hit-call score of the fitted dose curve at least 0.9, where 1 is the maximum; inactive means score below 0.9;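 on AC50: zebrafish embryos with chorions exposed by immersion from 6-8 hpf to 5 dpf with daily renewal; teratogenicity score from eye scoring of death hatching and malformations at 144 hpf; higher score means more developmental defects relative to DMSO baseline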). The essentials: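 Larvae scored by eye at 144 hpf for death, hatching and malformations after a day in clean Hanks'. Before that, daily-renewed exposure at 80 uM (0.4% DMSO, 26C) from roughly 6-8 hpf through 5 dpf, 4 embryos per chemical.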

Read-out in experiment [2]: xenobiotic metabolism (CYP1A2), CYP1A2 (gene 1544)
As to the kind of experiment: CLD_CYP1A2_24hr: CellzDirect (CLD) Gene Expression Assay for xenobiotic metabolism (CYP1A2) at 24 hours (AID 2283683). The essentials: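 CYP1A2 mRNA induction measured by quantitative nuclease protection (chemiluminescent) in human primary hepatocytes 24 h after multi-concentration chemical dosing with daily fresh solutions. DMSO (0.2%) baseline; positive-direction fitting; morphology-based cytotoxicity noted.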

Read-out in experiment [3]: ABC Transporter (ABCB1), ABCB1 (gene 5243)
Briefly: CLD_ABCB1_24hr: CellzDirect (CLD) Gene Expression Assay for ABC Transporter (ABCB1) at 24 hours (AID 2283684). The essentials: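 ABCB1 mRNA induction versus 0.2% DMSO vehicle was read by qNPA chemiluminescence at 24 h. Cultured human hepatocytes from two donor preparations received daily fresh dosing, and phase-contrast cytotoxicity calls were annotated alongside the data.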

Read-out in experiment [4]: alkyl and aryl transferase (GSTA2), GSTA2 (gene 2939)
As to the kind of experiment: CLD_GSTA2_24hr: CellzDirect (CLD) Gene Expression Assay for alkyl and aryl transferase (GSTA2) at 24 hours (AID 2283693). The essentials:
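GSTA2 transcript levels were quantified by quantitative nuclease protection assay in primary human hepatocytes 24 h after daily dosing with fresh solutions at multiple concentrations; 0.2% DMSO vehicle as baseline, cytotoxicity flagged morphologically.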

Read-out in experiment [5]: sulfotransferase (SULT2A), SULT2A1 (gene 6822)
Briefly: CLD_SULT2A_24hr: CellzDirect (CLD) Gene Expression Assay for sulfotransferase (SULT2A) at 24 hours (AID 2283694). Put shortly: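 mRNA is measured by qNPA: probe hybridisation, S1 nuclease digestion, chemiluminescence, in lysates from human primary hepatocytes harvested 24 h after daily dosing. Vehicle was 0.2% DMSO. Phase-contrast microscopy flagged cytotoxicity (yes/no).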

Read-out in experiment [6]: ABC Transporter (ABCB1), ABCB1 (gene 5243)
Briefly: CLD_ABCB1_48hr: CellzDirect (CLD) Gene Expression Assay for ABC Transporter (ABCB1) at 48 hours (AID 2283695). The essentials: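 ABCB1 mRNA was measured by quantitative nuclease protection assay (chemiluminescence) 48 h after dosing. Human hepatocyte cultures from two separate donors received fresh dosing solutions daily for two days, with 0.2% DMSO as vehicle. Positive-direction fit against DMSO.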

Read-out in experiment [7]: Cytochrome P450 3A4 (Homo sapiens) (UniProt P08684)
Briefly: CLD_CYP3A4_6hr: CellzDirect (CLD) Gene Expression Assay for xenobiotic metabolism (CYP3A4) at 6 hours (AID 2283680). The essentials: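 CYP3A4 mRNA induction, 6 h after dosing of cultured primary human hepatocytes from two donors, read by quantitative nuclease protection (qNPA, chemiluminescence). Vehicle 0.2% DMSO as baseline; morphology-based cytotoxicity annotated yes/no.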

Read-out in experiment [8]: Glyceraldehyde-3-phosphate dehydrogenase (Homo sapiens) (UniProt P04406)
Briefly: CLD_GAPDH_6hr: CellzDirect (CLD) Gene Expression Assay for Baseline Control (Glyceraldehyde 3-phosphate dehydrogenase) at 6 hours (AID 2283681).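 Further: active means increased signal relative to DMSO vehicle.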 The essentials:
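GAPDH baseline-control readout from qNPA (S1 nuclease digestion, probe hybridization, chemiluminescence) in lysates of cultured human hepatocytes harvested 6 h post-dosing. Chemicals tested at multiple concentrations versus 0.2% DMSO vehicle; microscopy-based cytotoxicity flagged yes/no.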

Read-out in experiment [9]: HMG-CoA synthase (HMGCS2), HMGCS2 (gene 3158)
Briefly: CLD_HMGCS2_6hr: CellzDirect (CLD) Gene Expression Assay for HMG-CoA synthase (HMGCS2) at 6 hours (AID 2283682).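 Further: actives raise HMGCS2 transcript above the 0.2% DMSO vehicle baseline.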 The essentials: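 HMGCS2 transcript induction read by quantitative nuclease protection with chemiluminescence, 6 h after dosing of primary human hepatocytes. Baseline was 0.2% DMSO vehicle; phase-contrast morphology gave a yes/no cytotoxicity annotation.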

Read-out in experiment [10]: Glyceraldehyde-3-phosphate dehydrogenase (Homo sapiens) (UniProt P04406)
As to the kind of experiment: CLD_GAPDH_24hr: CellzDirect (CLD) Gene Expression Assay for Baseline Control (Glyceraldehyde 3-phosphate dehydrogenase) at 24 hours (AID 2283692). Put shortly:
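GAPDH baseline-control readout: qNPA chemiluminescent mRNA signal in human primary hepatocytes harvested 24 h after daily dosing, normalised to 0.2% DMSO with positive fitting direction; cytotoxicity annotated by phase-contrast morphology.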

Read-out in experiment [11]: glucuronosyltransferase (UGT1A1), UGT1A1 (gene 54658)
As to the kind of experiment: CLD_UGT1A1_24hr: CellzDirect (CLD) Gene Expression Assay for glucuronosyltransferase (UGT1A1) at 24 hours (AID 2283696). Put shortly: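 UGT1A1 transcript induction was measured by quantitative nuclease protection assay (chemiluminescence) in human hepatocyte cultures 24 h after daily fresh dosing, with 0.2% DMSO as vehicle and baseline.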

Read-out in experiment [12]: Cytochrome P450 2B6 (Homo sapiens) (UniProt P20813)
As to the kind of experiment: CLD_CYP2B6_24hr: CellzDirect (CLD) Gene Expression Assay for xenobiotic metabolism (CYP2B6) at 24 hours (AID 2283686). Put shortly:
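qNPA chemiluminescent measurement of mRNA at 24 hours in human primary hepatocyte cultures from two donor preparations, with daily fresh dosing and 0.2% DMSO vehicle as baseline. Morphology-based cytotoxicity flagged yes/no.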

The nature of experiment [13]: CLD_ACTIN_6hr: CellzDirect (CLD) Gene Expression Assay for Baseline Control (Actin) at 6 hours (AID 2283676).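 Further: active means increased actin mRNA relative to DMSO vehicle.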 The essentials:
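Baseline actin transcript level measured by qNPA (S1 nuclease protection, chemiluminescence) in human hepatocyte cultures 6 h after chemical exposure; 0.2% DMSO vehicle as reference, cytotoxicity noted from morphology.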

Read-out in experiment [14]: Cytochrome P450 3A4 (Homo sapiens) (UniProt P08684)
Briefly: CLD_CYP3A4_48hr: CellzDirect (CLD) Gene Expression Assay for xenobiotic metabolism (CYP3A4) at 48 hours (AID 2283698). Put shortly: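 CYP3A4 induction read by qNPA chemiluminescence after 48 h, with fresh dosing solutions on consecutive days, in cultured human hepatocytes (two donors). Vehicle 0.2% DMSO as baseline; microscopy-based cytotoxicity annotated yes/no alongside data.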

Read-out in experiment [15]: Cytochrome P450 2C19 (Homo sapiens) (UniProt P33261)
Briefly: CLD_CYP2C19_48hr: CellzDirect (CLD) Gene Expression Assay for xenobiotic metabolism (CYP2C19) at 48 hours (AID 2283700).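 Further: fitted upward so actives raise CYP2C19 mRNA above the 0.2% DMSO vehicle.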 Put shortly: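 CYP2C19 mRNA induction read by chemiluminescent quantitative nuclease protection assay after 48 h, with fresh compound added daily for two days to cultured human liver hepatocytes. Activity fitted upward against 0.2% DMSO vehicle.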

Read-out in experiment [16]: Cytochrome P450 2B6 (Homo sapiens) (UniProt P20813)
Briefly: CLD_CYP2B6_6hr: CellzDirect (CLD) Gene Expression Assay for xenobiotic metabolism (CYP2B6) at 6 hours (AID 2283677).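 Further: actives raise CYP2B6 transcript above DMSO baseline so AC50 marks an inducer.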 Put shortly: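 CYP2B6 transcript levels, read by chemiluminescent qNPA, were fitted for increase versus DMSO baseline; cultured human liver hepatocytes from two donor preparations were harvested 6 h after exposure to test chemicals at multiple concentrations.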

Read-out in experiment [17]: Cytochrome P450 2B6 (Homo sapiens) (UniProt P20813)
Briefly: CLD_CYP2B6_48hr: CellzDirect (CLD) Gene Expression Assay for xenobiotic metabolism (CYP2B6) at 48 hours (AID 2283699).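 Further: actives raise transcript level above DMSO so potency reflects induction.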 Put shortly:
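CYP2B6 transcript induction, read by quantitative nuclease protection (S1 digestion, chemiluminescent detection) 48 h after dosing, is fitted upward against 0.2% DMSO. Cultured human liver primary cells, two donor preparations, received fresh chemical daily over multiple concentrations.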

Sequence of Cytochrome P450 3A4 (Homo sapiens) (P08684 whole entry, looked up): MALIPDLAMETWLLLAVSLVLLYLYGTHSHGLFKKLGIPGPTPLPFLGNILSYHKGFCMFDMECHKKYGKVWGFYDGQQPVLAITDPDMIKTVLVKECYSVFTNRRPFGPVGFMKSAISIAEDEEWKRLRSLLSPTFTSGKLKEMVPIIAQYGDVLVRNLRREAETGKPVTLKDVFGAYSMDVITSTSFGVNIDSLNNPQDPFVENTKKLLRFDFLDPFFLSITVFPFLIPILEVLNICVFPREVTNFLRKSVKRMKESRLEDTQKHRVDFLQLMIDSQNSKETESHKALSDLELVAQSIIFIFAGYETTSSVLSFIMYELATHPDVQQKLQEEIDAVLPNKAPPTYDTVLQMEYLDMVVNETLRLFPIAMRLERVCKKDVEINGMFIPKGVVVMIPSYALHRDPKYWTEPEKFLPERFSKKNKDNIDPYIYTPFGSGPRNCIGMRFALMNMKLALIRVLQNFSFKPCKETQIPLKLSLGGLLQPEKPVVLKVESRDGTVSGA
Sequence of Cytochrome P450 2C19 (Homo sapiens) (P33261 whole entry, looked up): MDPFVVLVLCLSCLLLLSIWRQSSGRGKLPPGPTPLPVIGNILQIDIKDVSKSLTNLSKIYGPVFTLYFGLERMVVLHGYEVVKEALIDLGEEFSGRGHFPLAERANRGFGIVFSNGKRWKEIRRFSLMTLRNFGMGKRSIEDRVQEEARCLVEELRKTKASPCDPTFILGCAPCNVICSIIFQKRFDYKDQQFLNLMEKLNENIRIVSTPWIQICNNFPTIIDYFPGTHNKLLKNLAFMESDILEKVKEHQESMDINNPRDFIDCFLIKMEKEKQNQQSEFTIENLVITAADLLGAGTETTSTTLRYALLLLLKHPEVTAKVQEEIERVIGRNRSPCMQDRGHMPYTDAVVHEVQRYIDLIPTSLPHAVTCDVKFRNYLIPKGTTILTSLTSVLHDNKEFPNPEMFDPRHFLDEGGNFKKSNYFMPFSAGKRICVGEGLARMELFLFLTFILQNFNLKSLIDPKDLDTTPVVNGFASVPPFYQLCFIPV
Sequence of Glyceraldehyde-3-phosphate dehydrogenase (Homo sapiens) (P04406 whole entry, looked up): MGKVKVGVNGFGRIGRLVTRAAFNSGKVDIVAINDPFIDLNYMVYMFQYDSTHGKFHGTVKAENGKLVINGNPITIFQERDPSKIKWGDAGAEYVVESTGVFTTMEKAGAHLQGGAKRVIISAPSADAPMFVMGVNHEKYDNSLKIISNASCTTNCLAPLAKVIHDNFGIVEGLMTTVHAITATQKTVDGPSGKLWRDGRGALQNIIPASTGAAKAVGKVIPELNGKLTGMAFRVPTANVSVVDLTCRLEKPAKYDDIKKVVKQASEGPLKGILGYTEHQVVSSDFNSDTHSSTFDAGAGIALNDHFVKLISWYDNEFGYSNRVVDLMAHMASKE

As usually defined, the AC50 is the concentration at which the activity in the assay is half-maximal. On to `COP(=O)(OC)SCn1c(=O)oc2cc(Cl)cnc21`, for which the AC50 in [1] was 51.1 µM (active). For the same compound, the compound was called inactive in experiment [2], in experiment [3], in experiment [4], in experiment [5] and in [6].
As for `O=c1ccc(=O)[nH][nH]1`, the compound was called inactive in [1], in [7], in experiment [8], in [9], in experiment [2] and in [10]. Moreover, the result in experiment [6] and in experiment [11] was inactive.
Regarding `CCCSP(=O)(OCC)Oc1ccc(Br)cc1Cl` (centres undefined), the AC50 in experiment [1] was 8.79 µM (active); in experiment [7], 3.52 µM (active); in [2] it was 4.13 µM (active); in [11], 20 µM (active).
For `FC(F)C(F)(F)OCC(Cn1cncn1)c1ccc(Cl)cc1Cl` (centres undefined), the AC50 in experiment [1] was 57.8 µM (active); in experiment [2], 1.46 µM (active); in experiment [12] it was 0.275 µM (active). The result in experiment [4] and in experiment [6] was inactive.
For the compound `COP(=O)(OC)C(O)C(Cl)(Cl)Cl` (centres undefined), in experiment [1], the concentration at half-maximal activity (AC50) is 168 µM (active). Also, the outcome in [8], in [3], in experiment [4] and in [6] was inactive.
With `CCOC(=O)CC(SP(=O)(OC)OC)C(=O)OCC` (centres undefined), the call in [13], in [1], in [4] and in experiment [11] was inactive. Moreover, the AC50 in [2] is 2.38 µM (active); in experiment [12], 20 µM (active); in experiment [14] it was 20 µM (active).
With `COP(=O)(OC)OC(Br)C(Cl)(Cl)Br` (centres undefined), in experiment [1], the AC50 was 16.7 µM (active). For the same compound, the compound was called inactive in experiment [8], in experiment [9], in [2], in [4], in experiment [6] and in experiment [11]. Moreover, in [15], the outcome was inactive.
Regarding `C#CC(C)(C)NC(=O)c1cc(Cl)cc(Cl)c1`, the compound was called inactive in [13], in [1], in [2], in experiment [3], in [5] and in experiment [6]. Moreover, the compound was classed as inactive in experiment [14] and in [15].
On to `CCOP(=S)(OCC)Oc1ccc2c(C)c(Cl)c(=O)oc2c1`, for which the AC50 in [16] was 1.44 µM (active); in experiment [1], 27.3 µM (active); in [9], 0.00508 µM (active); in [2], 0.527 µM (active); in [12], 1.28 µM (active); in experiment [11], 1.09 µM (active). Further, the compound was called inactive in experiment [7], in experiment [4], in [6] and in experiment [15].
On to `CCC(=NOC/C=C/Cl)C1=C(O)CC(C2CCOCC2)CC1=O` (centres undefined), for which the compound was called inactive in [13], in experiment [1], in [8], in [9], in experiment [2] and in [10]. For the same compound, the compound was classed as inactive in experiment [6] and in [17].
